According to PubChem BioAssay (NCI):
About 79,000 compounds went through this panel and 15% of them were active in at least one assay; those are over-represented in the sample as a whole. No stated cut-off is given here; in the data, active means growth inhibition above about 70%; inactive means the rest.

Tests used:
[1] = NCI Yeast Anticancer Drug Screen. Data for the rad50 strain (AID 155);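 further: 0% = growth of vehicle-only cultures of the same strain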; conditions: S. cerevisiae rad50 strain growth inhibition; at 50.0 µM; active compounds read high
In short: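 Yeast carrying a defined DNA repair defect were exposed to test compounds, and growth was compared with vehicle-treated controls to give percent inhibition.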

[2] = NCI Yeast Anticancer Drug Screen. Data for the mec2-1 strain (AID 157); conditions: S. cerevisiae mec2-1 strain, at 50.0 µM, active compounds read high
In short: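 Mutant yeast (mec2-1) grown with compound; growth inhibition relative to vehicle control reported.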

[3] = NCI Yeast Anticancer Drug Screen. Data for the sgs1 mgt1 strain (AID 161);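 further: 0% = growth of cultures given vehicle only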; conditions: S. cerevisiae sgs1 mgt1 strain, at 50.0 µM, active compounds read high
In short: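 Percent growth inhibition was derived by comparing compound-exposed mutant yeast with vehicle-exposed cultures. The strain carries alterations in DNA damage repair.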

[4] = NCI Yeast Anticancer Drug Screen. Data for the cln2 rad14 strain (AID 165);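 further: 0% = growth equal to vehicle treated cultures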; conditions: S. cerevisiae cln2 rad14 strain, at 50.0 µM, active compounds read high
In short: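 Readout is yeast growth inhibition versus vehicle-treated controls, using a strain with cln2 and rad14 alterations exposed to compound.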

[5] = NCI Yeast Anticancer Drug Screen. Data for the bub3 strain (AID 167); conditions: S. cerevisiae bub3 mutant strain, at 50.0 µM, active compounds read high
In short: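 Compounds were applied to a genetically altered yeast strain carrying a cell-cycle control defect. Growth inhibition was scored against vehicle-treated controls.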

[6] = NCI Yeast Anticancer Drug Screen. Data for the mlh1 rad18 strain (AID 175); conditions: S. cerevisiae mlh1 rad18 strain growth inhibition; at 50.0 µM; active compounds read high
In short: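 Genetically defined yeast (DNA repair-deficient) exposed to compounds; growth inhibition determined relative to vehicle.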

Measured: growth inhibition

CCOC(=O)c1ccc(OC)cc1
inactive: [1] -12.7% | [2] -25.4% | [3] -8.8% | [4] 2.8% | [5] -3.55% | [6] -17.4%

Cn1cc([N+](=O)[O-])cc1C(=O)Nc1cc(C(=O)Nc2ccc(S(=O)(=O)O)c3cc(S(=O)(=O)O)ccc23)n(C)c1
inactive: [1] 2.4% | [2] 21.4% | [3] 14.3% | [4] 17.4% | [5] 20.4% | [6] 11.7%

CC1=NN(c2ccccc2)C(=O)/C1=C(\[O-])c1ccccc1.CC1=NN(c2ccccc2)C(=O)/C1=C(\[O-])c1ccccc1.CC1=NN(c2ccccc2)C(=O)/C1=C(\[O-])c1ccccc1.[Fe+3]
inactive: [1] 1.8% | [2] -5.75% | [3] -15.1% | [4] -16.7% | [5] -2.9% | [6] 4.45%

O=c1c(Cl)c(Cl)cnn1CCc1ccncc1
inactive: [1] 2.2% | [2] -4.05% | [3] -19.6% | [4] 11.4% | [5] -7.3% | [6] -2.65%

C=CCOC/C=C\CCOCC/C=C/COCC=C (tested in a mixture with another compound)
inactive: [1] 5% | [2] 1.3% | [3] 6.25% | [4] -13.6% | [5] 2.45% | [6] 2.35%

O=CCCC1CCCCC1
inactive: [1] 4.75% | [2] 1.5% | [3] -4.55% | [4] -17.4% | [5] 13.1% | [6] -5.7%

O=C(c1nc2ccc([N+](=O)[O-])cc2[nH]c1=O)C(O)c1ccc2c(c1)OCO2 (stereo not given)
inactive: [1] 32.4% | [2] -9.25% | [3] -11.1% | [4] 11.1% | [5] -1.25% | [6] 0.35%

COc1ccc(/C=C2\CCC(C)(CN(C)C)C2=O)cc1 (stereo not given)
inactive: [1] 36.5% | [2] 14.6% | [3] 8.15% | [4] 21.1% | [5] 4.35% | [6] 43%

NC(=O)N/N=C/c1ccncc1
inactive: [1] -7.15% | [2] 28.6% | [3] -24.9% | [4] -7.05% | [5] 8.6% | [6] 7.45%

CNC(=O)CCCCC(=O)NC
inactive: [1] -5.65% | [2] -7.9% | [3] -2.7% | [4] 6.15% | [5] -10.8% | [6] -19.2%

CC(=O)Nc1ccc(C(C#N)C(C#N)c2ccccc2)cc1 (stereo not given)
inactive: [1] -1.5% | [2] 8.75% | [3] -0.1% | [4] -68.3% | [5] 11.8% | [6] -2.55%

Cn1ccnc1CC(C)(O)c1ccccc1 (stereo not given)
inactive: [1] -13.2% | [2] -17.4% | [3] -44.9% | [4] 3.9% | [5] -23.4% | [6] 6.8%

Oc1ccc(Oc2cc3c(cc2Oc2ccc(O)cc2)-c2nc-3nc3[nH]c(nc4nc(nc5[nH]c(n2)c2cc(Oc6ccc(O)cc6)c(Oc6ccc(O)cc6)cc52)-c2cc(Oc5ccc(O)cc5)c(Oc5ccc(O)cc5)cc2-4)c2cc(Oc4ccc(O)cc4)c(Oc4ccc(O)cc4)cc32)cc1
inactive: [1] -94.7% | [2] -56.7% | [3] -119% | [4] -99.7% | [5] -80.5% | [6] -104%

CN(/N=C/c1cccs1)c1ccc([N+](=O)[O-])cc1[N+](=O)[O-]
inactive: [1] -24.7% | [2] -25.5% | [3] 7.05% | [4] -9.35% | [5] -12.8% | [6] -10.8%

CCC(C#N)(c1ccccc1)N(CCc1ccccc1)C(=O)c1ccccc1 (stereo not given)
inactive: [1] -5.8% | [2] -0.5% | [3] -12.9% | [4] -20.9% | [5] -13.2% | [6] -22.1%

Cc1ccccc1NC(=S)NN
inactive: [1] 22.2% | [2] 14.7% | [3] 14.1% | [4] 16.6% | [5] 11.9% | [6] 12.3%

C=Cc1cc2c(cc1O)CC[C@@H]1[C@@H]2CC[C@]2(C)[C@@H](O)CC[C@@H]12
inactive: [1] 17.4% | [2] 17.4% | [3] 36.8% | [4] 29.7% | [5] 22.9% | [6] 36.1%

CCCNC1CC(n2cc(C)c(=O)[nH]c2=O)OC1CO (stereo not given)
inactive: [1] -11.4% | [2] -7.85% | [3] -25.3% | [4] -14.7% | [5] -31.8% | [6] -26.8%

COc1cc(OC)c(C(C)=O)cc1OC
inactive: [1] -9.2% | [2] -13.9% | [3] -3.15% | [4] -2.8% | [5] 6.3% | [6] 6.7%

COC(=O)C1C(=O)C2CCC1C(=O)C2C(=O)OC (stereo not given)
inactive: [1] 1.95% | [2] -2.8% | [3] 16.4% | [4] 4.1% | [5] 9.75% | [6] 22.7%
